TDP1 cell CPT – growth inhibition of DT40 Tdp1-/-;hTDP1 cells with camptothecin (screen for TDP1 inhibitors); chicken DT40 Tdp1-/-;hTDP1 cells + 20 nM CPT, ATP luminescence, 48 h; Potency, µM (top dose mostly 46.2 µM), for the others: top-dose activity change, negative = growth inhibition, usual class: inhibitors; 420,000 compounds, 12% hits; AID 686979; note: potency is the fitted concentration of half-maximal effect; % is set by controls: 0 for no effect and ±100 for the full control effect; nearly all actives have a fitted effect of over 55% in size
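Chicken DT40 Tdp1-/- cells complemented with human TDP1, 400 cells/well, exposed to compounds plus 20 nM camptothecin for at least 48 h at 37 C; viability read as ATP content by CellTiter-Glo luminescence.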
IL1B secr inh – inhibitors of inflammasome signaling (IL-1 beta secretion); 360,000 compounds, 4.7% hits; AID 743279; THP-1 LPS/ATP IL-1B secretion, AlphaLISA, 16 h; stronger effect = lower value; activity change, % at 57.5 µM; in the data active = activity change below about -50%; inconclusive = mostly about -30% to -49%; note: % is set by controls: 0 for no effect and ±100 for the full control effect
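THP-1 cells pretreated 1 hr with compounds (up to 57.5 uM final), then stimulated with LPS (250 ng/mL final) plus ATP (1.25 mM final); secreted IL-1B measured by AlphaLISA after 16 hr, decreased signal indicating inhibition.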
HepG2 tox – HepG2 cytotoxicity, counter-screen for TGF-b inhibitors; 410,000 compounds, 0.76% hits; HepG2 CAGA-GFP viability, ATP luminescence, 18 h; Potency, µM (highest dose often 46.1 µM), for inactives: top-dose activity change, negative = cytotoxicity, most hits filed as cytotoxic; note: potency is the fitted concentration of half-maximal effect
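CellTiter-Glo luminescence gave cytotoxicity after 18 hours at 37 degrees C. The cells were HepG2 CAGA-GFP in 1% FBS DMEM, stimulated with 500 pg/mL TGF-beta after compound addition. %Activity was normalised to no-cell wells (complete cell-killing) and DMSO (no toxicity), and curves were fitted and classified.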
TGFb inhibitor – TGF-b pathway inhibition. HepG2 CAGA-GFP TGF-b/SMAD3 reporter, GFP fluorescence, 18 h; TGF-beta stimulated, 500 pg/mL final. Potency, µM (series often up to 46.1 µM), for inactives: top-dose activity, negative = inhibition, usual class: inhibitors. 410,000 compounds, 1.2% hits; note: potency is the fitted concentration of half-maximal effect; % is set by controls: 0 for no effect and ±100 for the full control effect; nearly all actives have a fitted effect of over 65% in size
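Cell-based qHTS in HEPG2 carrying a CAGA-GFP Smad reporter; compounds added before 500 pg/mL final TGF-beta, 18 h incubation at 37 degrees C, GFP fluorescence quantified per cell by imaging cytometry.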
DT40 TDP1 no CPT – qHTS for Inhibitors of human tyrosyl-DNA phosphodiesterase 1 (TDP1): qHTS in cells in absence of CPT. 420,000 compounds, 15% hits. Potency, µM (doses to about 46.2 µM), inactives show at the top dose activity change, negative = growth inhibition, most hits filed as inhibitors. DT40 Tdp1-/- hTDP1 cells, no CPT, ATP luminescence, 48 h; note: potency is the fitted concentration of half-maximal effect; % is set by controls: 0 for no effect and ±100 for the full control effect; nearly all actives have a fitted effect of over 55% in size
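Growth of hTDP1-complemented DT40 Tdp1-knockout cells is measured by ATP luminescence after at least 48 hr compound exposure at 37 °C, with DMSO substituting for the 20 nM CPT used in the parallel screen.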
S-ASM inh – inhibitors of human secretory acid sphingomyelinase. AID 504937. Potency, µM (doses to about 57.5 µM), for inactives: at the top dose activity change, negative = inhibition, hits mostly inhibitors. placental ASM, HMU-PC fluorogenic substrate, 60 min. 340,000 compounds, 0.006% hits. P17405; note: potency is the fitted concentration of half-maximal effect
Target sequence (P17405 47-631 limits assumed): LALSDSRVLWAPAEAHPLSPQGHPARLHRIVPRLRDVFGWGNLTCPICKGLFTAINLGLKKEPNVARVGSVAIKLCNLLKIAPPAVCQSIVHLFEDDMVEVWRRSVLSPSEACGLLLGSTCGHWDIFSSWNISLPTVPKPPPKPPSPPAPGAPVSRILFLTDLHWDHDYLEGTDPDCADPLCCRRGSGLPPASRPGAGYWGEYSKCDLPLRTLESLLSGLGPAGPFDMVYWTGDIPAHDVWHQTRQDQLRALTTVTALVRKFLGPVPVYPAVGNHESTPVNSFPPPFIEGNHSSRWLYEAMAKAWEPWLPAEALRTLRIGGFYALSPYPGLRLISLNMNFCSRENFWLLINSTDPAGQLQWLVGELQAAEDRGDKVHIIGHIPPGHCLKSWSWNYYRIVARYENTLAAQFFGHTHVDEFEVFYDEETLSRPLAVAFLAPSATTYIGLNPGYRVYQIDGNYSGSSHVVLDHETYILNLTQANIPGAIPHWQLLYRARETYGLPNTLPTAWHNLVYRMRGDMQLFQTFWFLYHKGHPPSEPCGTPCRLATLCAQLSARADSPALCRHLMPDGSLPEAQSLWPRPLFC
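qHTS format. ASM enzyme prepared from human placenta hydrolyses the fluorogenic substrate HMU-PC0 (9 uM final) over 60 min at 37 °C after a 10 min compound preincubation.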
* hit, by the source's call; i = inactive; ? = inconclusive; · = no result shown; [ ] = another dose, or the depositor's remark. The list is not random: actives were taken first. Their share in the collection is about 19%. Unless noted, calls come from the whole dose curve; as a rule, active = well fitted curve in the direction sought with a large enough effect; inconclusive = small, poorly fitted or top-dose-only effect, or another doubt; inactive = no such curve, though single readings can be large; an effect the other way counts as inactive or inconclusive.

SMILES	TDP1 cell CPT	IL1B secr inh	HepG2 tox	TGFb inhibitor	DT40 TDP1 no CPT	S-ASM inh
Cc1cn([C@H]2C[C@H](O)[C@@H](/C=C/C(=O)NCCc3ccc(S(N)(=O)=O)cc3)O2)c(=O)[nH]c1=O	4%	-22	-12%	-7%	13%	·
COc1cc(OC)c(C(=O)OCC(=O)N2CCN(S(=O)(=O)c3ccc(C)cc3C)CC2)cc1OC	?	15	13%	5%	?	-2%
O=C(N=C1SC2CS(=O)(=O)CC2N1c1ccc(F)cc1)C1CC1 (stereo not drawn)	6%	20	-3%	-1%	5%	3%
O=C(NCCN1CCCCC1)c1cc2ccccc2[nH]1	0%	7	-5%	-2%	-27%	1%
CC(=O)c1cccc(NC(=O)CSc2nc(=O)n(Cc3ccco3)c3c2CCC3)c1	-23%	·	4%	-28%	?	·
COc1ccc(C(c2nnnn2-c2ccc3c(c2)OCCO3)N2CCN(C/C=C/c3ccccc3)CC2)cc1 (stereo not drawn)	16µM*	?	-15%	?	16µM*	·
CN(c1ccccc1)S(=O)(=O)c1ccc(C(=O)N2CCCC2)cc1	-23%	29	4%	9%	-29%	4%
COc1ccc(CN(C)CCCn2cnc3c(OCc4ccccc4)ncnc32)cc1OC	-25%	12	2%	25%	-21%	-7%
CCOC(=O)Cn1c(C2CC(=O)N(c3ccc(C)cc3)C2)nc2ccccc21 (stereo not drawn)	-4%	·	3%	-6%	-25%	·
O=C(Cc1ccc(F)cc1)Nc1cc(S(=O)(=O)N2CCOCC2)ccc1N1CCCCC1	?	20	-8%	3%	23µM*	·
CN(C)c1ccc(/C=C/c2cc(/C=C/c3ccc(N(C)C)cc3)c3ccccc3n2)cc1	?	·	-6%	27%	11µM*	·
Cc1ccc2[nH]c3c(c2c1)CN(C(=O)CN1CCN(c2cccc(C)c2C)CC1)CC3	23µM*	-11	-37%	?	21µM*	-8%
CC(=O)c1ccc(Nc2nc(-c3sc(C)nc3C)cs2)cc1	2.1µM*	1	-11%	-3%	1.8µM*	·
Cc1[nH]n(-c2ccc([N+](=O)[O-])cc2)c(=O)c1C=NCCc1ccc(S(N)(=O)=O)cc1	?	13	-25%	3%	?	-4%
c1cc2cc(CNc3nc(NCC4CC4)nc4ccsc34)ccc2o1	16µM*	-78*	-100%	?	?	·
O=C1c2[nH]nc(-c3ccccc3O)c2C(c2ccc(Cl)cc2)N1Cc1ccco1 (stereo not drawn)	16µM*	·	16µM*	?	?	·
CCOC(=O)Cc1ccc(NC(=O)Nc2cc3c(cc2N2CCCCC2)n(C)c(=O)n3C)cc1	4.6µM*	·	-42%	?	2.6µM*	·
O=C(N/N=C/c1ccccc1)NC1CCCCC1	?	-4	-13%	-1%	?	1%
CCc1ccc(NC(=O)Cn2c(=O)n(CCCCC(=O)NCCc3ccc(Cl)cc3)c(=O)c3ccccc32)cc1	?	·	-3%	1%	?	·
CCOc1ccc(OCCC(=O)OCC(=O)N2CCN(S(=O)(=O)c3ccc(C)cc3)CC2)cc1	15µM*	-73*	-26%	-2%	15µM*	1%
C#CC[N+]1(CC#Cc2cccc(C)c2)CCCCC1	2.6µM*	11	0%	0%	2.3µM*	-1%
CC1(c2nnc(-c3ccccc3)o2)CC(c2ccc(F)cc2)=NO1 (stereo not drawn)	-15%	4	0%	-4%	-27%	-6%
O=c1n(-c2ccc(Br)cc2)cnn1-c1ncccc1[N+](=O)[O-]	-9%	-16	-7%	-1%	-13%	2%
COc1ccccc1C(=O)Nc1nsc(-c2ccccc2)n1	-23%	-7	-23%	0%	-19%	-2%
CCc1cccc(NS(=O)(=O)c2ccc3c(c2)NC(=O)C(C)S3)c1 (stereo not drawn)	21µM*	-10	-35%	?	?	0%
SMILES	TDP1 cell CPT	IL1B secr inh	HepG2 tox	TGFb inhibitor	DT40 TDP1 no CPT	S-ASM inh
Cc1cc(C(=O)C(C)OC(=O)C2=NNC(=O)CC2)c(C)n1-c1ccc(OC(F)F)cc1 (stereo not drawn)	?	-10	3%	1%	21µM*	-1%
CN(C(=O)COc1ccc(Br)cc1Cl)C1CCCCC1	?	-52*	-2%	18%	?	-1%
CCNC(=O)C1CCCN(Cc2ccc(C(=O)OCC)cc2)CC1 (stereo not drawn)	-9%	11	7%	-13%	-4%	·
Cc1nc(SCC(=O)Nc2ccc(F)cc2)c(C#N)c(C)c1CC(=O)c1ccc(Br)cc1	16µM*	15	13%	?	?	1%
CC/C(O)=C1\C(=O)CC(c2ccccc2)CC1=NCCc1c(C)[nH]c2ccc(C)cc12 (stereo not drawn)	?	11	-7%	2%	23µM*	-2%
N#CC1=C(N)NC(=S)C(C(N)=O)C1c1ccc(Cl)cc1Cl (stereo not drawn)	10µM*	5	7.1µM*	?	18µM*	1%
COc1ccc(CCNC(=O)CCNC(=O)c2ccco2)cc1	-10%	13	12%	5%	-8%	-1%
COc1ccc(-c2nnc(NC(=O)c3ccc(S(=O)(=O)N(C)CC4CCCO4)cc3)o2)c(OC)c1 (stereo not drawn)	?	i	-34%	9%	?	0%
COc1ccc(NC(=O)COc2nsnc2N2CCOCC2)c(OC)c1	-26%	4	-9%	0%	-10%	0%
COc1ccc(NC(=O)C(=O)N/N=C\c2ccc(CNC(=O)C(=O)Nc3ccc(C)c(C)c3)o2)c(OC)c1	5.2µM*	28	-27%	-8%	9.2µM*	-2%
COc1ccc(CNS(=O)(=O)CCNCCc2ccccc2)cc1	2%	-6	-15%	-14%	?	0%
O=C(N/N=C/c1ccc([N+](=O)[O-])s1)c1cccc(Br)c1	9.2µM*	1	-43%	?	10µM*	-1%
CC(C)(C)c1ccc(C(=O)NCc2nnc(SCC(=O)NCC3CCCO3)o2)cc1 (stereo not drawn)	-4%	-7	-10%	15%	-21%	-2%
CCCCN(C(=O)CCn1c(=O)oc2ccccc21)c1ccccc1	18µM*	-5	-8%	0%	?	3%
Cc1ccc(/C=C/C(=O)N2CCN(c3cccc(C(F)(F)F)c3)CC2)cc1	-18%	-6	-24%	-18%	-7%	·
CC(Oc1ccccc1)C(=O)N(CCC1=CCCCC1)c1c(N)n(Cc2ccccc2)c(=O)[nH]c1=O (stereo not drawn)	?	i	-80%	18µM*	?	0%
CCCCn1c(N)c(N(CCOC)C(=O)c2ccc3c(c2)C(=O)N(c2cc(C)ccc2C)C3=O)c(=O)[nH]c1=O	-13%	20	-9%	-4%	0%	0%
